The source of these data is PubChem BioAssay (EPA / NIEHS).

The term AC50 denotes the concentration at which the activity in the assay is half-maximal.

The source made the active and inactive calls. How the source made its calls: active means hit-call score of the fitted dose curve at least 0.9, where 1 is the maximum; inconclusive means response in the unintended direction; inactive means score below 0.9.

This test can be described thus: Tanguay_ZF_120hpf_ActivityScore_legacy: (Legacy) Oregon State University Tanguay Lab 120 Hour Post-fertilization zebrafish Assay Score for Activity (AID 2283742).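 On AC50: static exposure from 6 hpf until 120 hpf at 28 °C.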 As for the experimental part:
Tanguay_ZF_120hpf_legacy is a whole embryo, multiplexed endpoint assay using zebrafish larvae exposed for 120 hours post fertilization on a 96-well plate.Tanguay_ZF_120hpf_ActivityScore_legacy is one of one assay component(s) measured or calculated from the Tanguay_ZF_120hpf_legacy assay. It is designed to make measurements of developmental malformations and mortality as detected with brightfield microscopy and combines scoring from 18 other assay components measuring more specific morphologies.Data from the assay component Tanguay_ZF_120hpf_ActivityScore_legacy was analyzed into 1 assay endpoints. This assay endpoint, Tanguay_ZF_120hpf_ActivityScore_legacy, was analyzed in the positive analysis fitting direction relative to DMSO as the negative control and baseline of activity. Using a type of morphology reporter, gain-of-signal activity can be used to understand changes in developmentals as they relate to the whole embryo. To generalize the intended target to other relatable targets, this assay endpoint is annotated to the zebrafish development intended target family, where the subfamily is embryonic morphogenesis and mortality.
Zebrafish husbandry: Tropical 5D wild-type adult zebrafish were housed in at an approximate density of 1000 per 100 gallon tank at the Sinnhuber Aquatic Research Laboratory, Oregon State University, Corvallis, OR. Each tank was kept at standard laboratory conditions of 28C on a 14-h light/10-h dark photoperiod in fish water consisting of reverse osmosis water supplemented with a commercially available salt (Instant Ocean). Spawning funnels were placed into the tanks the night prior, and embryos were collected and staged. To increase bioavailability, the chorion was enzymatically removed using pronase (63.6mg/ml, >/= 3.5U/mg, Sigma-Aldrich: P5147) at 4 hours post fertilization (hpf) using a custom automated dechorionator.Chemical exposures: Six hpf dechorionated embryos were placed 1 embryo per well in a 96-well plate prefilled with 90 ul of EM using automated embryo placement systems (AEPS). Ten microliters of each row of dilution plate 2 was added to 2 exposure plates. The final DMSO concentration used was 0.64% (vol/vol). Thirty-two embryos were also exposed to 5uM trimethyltin chloride (positive control). Plates were sealed to prevent evaporation and foil covered to reduce light exposure and kept in a 28C incubator. Embryos were statically exposed until 120 hpf. At 24 hpf, embryos were assessed for photomotor response using a custom photomotor response analysis tool (PRAT) and for developmental toxicity endpoints (MO24: mortality at 24 hpf, DP: developmental progression, SM: spontaneous movement, and NC: notochord distortion). At 120 hpf, locomotor activity was measured using Viewpoint Zebralab and assessed for 18 endpoints. Zebrafish acquisition and analysis program (ZAAP), a custom program designed to inventory, acquire, and manage zebrafish data, was used to collect developmental endpoints as either present or absent (i.e., binary responses were recorded). If mortality occurred for an embryo (at either 24 or 120 hpf), the non-mortality endpoints were not measured.
With `CCC(C)(C)c1ccc(O)cc1`, the AC50 is 21.3 µM (active).
Take `CCOC(=O)c1ccccc1C(=O)OCC`: the call was inactive.
Still for that read-out and setting: under `[N-]=[N+]=[N-]` stands “inactive”.
As for `Nc1ccc(Cl)cc1`, the compound was classed as inactive.
On the same count and under the same terms, to `CCCCCCCc1ccc(O)cc1` belongs “inactive”; to `CCNc1nc(Cl)nc(NC(C)(C)C)n1`, “inactive”.
Still for that read-out and setting: under `CCOS(=O)(=O)OCC` stands “inactive”.
On the same count and under the same terms, under `ClC1=C(Cl)C2(Cl)C3C(Cl)C(Cl)CC3C1(Cl)C2(Cl)Cl` (stereo not given) stands “inactive”.
Take `c1ccc2c(c1)Nc1ccccc1S2`: the call was inactive.
As to `Cc1ccc([N+](=O)[O-])cc1C`, the result was inactive.
Still for that read-out and setting: to `CC(Cc1ccc(OCC(=O)O)cc1)NCC(O)c1csc(C(F)(F)F)n1` (stereo not given) belongs “inactive”; to `O=[N+]([O-])c1ccccc1`, “inactive”.
The same measure, in the same setting: under `O=P(Oc1ccccc1)(Oc1ccccc1)Oc1ccccc1` stands “inactive”; under `CCOc1ccc(C(C)(C)COCc2cccc(Oc3ccccc3)c2)cc1`, “inactive”.
Take `CC(C)(C)c1ccc(O)cc1`: the AC50 is 42.8 µM (active).
On the same count and under the same terms, under `Nc1ccc2ccccc2c1` stands 36.8 µM (active).
As to `O=[N+]([O-])c1ccc(Cl)c(Cl)c1`, the compound was called inactive.
As to `CC(Cl)(Cl)C(=O)O`, the compound was called inactive.
On to `Cc1ccc(N)cc1N`, for which the half-maximal activity concentration (AC50) is 0.00921 µM (active).
As for `CCCCN(CCCC)N=O`, the outcome was inactive.
Take `CCOP(=S)(OCC)SCSCC`: the call was inactive.
`c1nc[nH]n1`: the result was inactive.
Still for that read-out and setting: to `CCCN(CCC)c1c([N+](=O)[O-])cc(C(C)C)cc1[N+](=O)[O-]` belongs “inactive”.
Regarding `OCC1CO1` (stereo not given), the call was inactive.
Same read-out and setting: under `CCCCc1ccccc1` stands “inactive”; under `CCC1(c2ccccc2)C(=O)N=C(O)NC1=O` (stereo not given), “inactive”.
Same read-out and setting: to `O=P1(N(CCCl)CCCl)NCCCO1` (stereo not given) belongs “inactive”.
Still for that read-out and setting: to `CSC(C)(C)C=NO` belongs “inactive”; to `Cc1ccc(O)cc1C`, “inactive”; to `c1cc2c3c(cccc3c1)CC2`, “inactive”.
`CC(C)(C)OOC(C)(C)C`: the outcome was inactive.
Still for that read-out and setting: to `Cc1cccc(N)c1` belongs “inactive”; to `O=C(O)C1C(C(=O)O)C2(Cl)C(Cl)=C(Cl)C1(Cl)C2(Cl)Cl` (stereo not given), “inactive”; to `Nc1cc2c3c(c1)C(c1ccccc1)=N[C@@H](NC(=O)c1cccnc1)C(=O)N3CC2`, “inactive”.
Regarding `ClC(Cl)(Cl)c1ccccc1`, the result was inactive.
The same measure, in the same setting: under `c1ccc(OP(Oc2ccccc2)Oc2ccccc2)cc1` stands “inactive”; under `O=C(O)C(Cl)Cl`, “inactive”; under `COCCOCCO`, “inactive”.
The same measure, in the same setting: to `CCCCN(CCCC)SN(C)C(=O)Oc1cccc2c1OC(C)(C)C2` belongs “inactive”; to `CCN(CC)c1ccccc1`, “inactive”.
